Test results from the supplement of paper PMC11732987, “Enantioselective OTUD7B fragment discovery through chemoproteomics screening and high-throughput optimisation” (Communications Chemistry, 2025).

What was measured:
Experiment in all cases: log2 ratio of Biotin-Ahx-Ub-VS probe labelling (fragment/DMSO); higher = less target engagement (more negative = stronger competition), active = hit call of the paper (q ≤ 0.05, log2 ratio ≤ -1)
Settings in all cases: compound concentration: 200 uM; treatment time: 3 h
[1] = target: T1, USP42 (UniProt Q9H9J4)
T1 sequence (whole entry): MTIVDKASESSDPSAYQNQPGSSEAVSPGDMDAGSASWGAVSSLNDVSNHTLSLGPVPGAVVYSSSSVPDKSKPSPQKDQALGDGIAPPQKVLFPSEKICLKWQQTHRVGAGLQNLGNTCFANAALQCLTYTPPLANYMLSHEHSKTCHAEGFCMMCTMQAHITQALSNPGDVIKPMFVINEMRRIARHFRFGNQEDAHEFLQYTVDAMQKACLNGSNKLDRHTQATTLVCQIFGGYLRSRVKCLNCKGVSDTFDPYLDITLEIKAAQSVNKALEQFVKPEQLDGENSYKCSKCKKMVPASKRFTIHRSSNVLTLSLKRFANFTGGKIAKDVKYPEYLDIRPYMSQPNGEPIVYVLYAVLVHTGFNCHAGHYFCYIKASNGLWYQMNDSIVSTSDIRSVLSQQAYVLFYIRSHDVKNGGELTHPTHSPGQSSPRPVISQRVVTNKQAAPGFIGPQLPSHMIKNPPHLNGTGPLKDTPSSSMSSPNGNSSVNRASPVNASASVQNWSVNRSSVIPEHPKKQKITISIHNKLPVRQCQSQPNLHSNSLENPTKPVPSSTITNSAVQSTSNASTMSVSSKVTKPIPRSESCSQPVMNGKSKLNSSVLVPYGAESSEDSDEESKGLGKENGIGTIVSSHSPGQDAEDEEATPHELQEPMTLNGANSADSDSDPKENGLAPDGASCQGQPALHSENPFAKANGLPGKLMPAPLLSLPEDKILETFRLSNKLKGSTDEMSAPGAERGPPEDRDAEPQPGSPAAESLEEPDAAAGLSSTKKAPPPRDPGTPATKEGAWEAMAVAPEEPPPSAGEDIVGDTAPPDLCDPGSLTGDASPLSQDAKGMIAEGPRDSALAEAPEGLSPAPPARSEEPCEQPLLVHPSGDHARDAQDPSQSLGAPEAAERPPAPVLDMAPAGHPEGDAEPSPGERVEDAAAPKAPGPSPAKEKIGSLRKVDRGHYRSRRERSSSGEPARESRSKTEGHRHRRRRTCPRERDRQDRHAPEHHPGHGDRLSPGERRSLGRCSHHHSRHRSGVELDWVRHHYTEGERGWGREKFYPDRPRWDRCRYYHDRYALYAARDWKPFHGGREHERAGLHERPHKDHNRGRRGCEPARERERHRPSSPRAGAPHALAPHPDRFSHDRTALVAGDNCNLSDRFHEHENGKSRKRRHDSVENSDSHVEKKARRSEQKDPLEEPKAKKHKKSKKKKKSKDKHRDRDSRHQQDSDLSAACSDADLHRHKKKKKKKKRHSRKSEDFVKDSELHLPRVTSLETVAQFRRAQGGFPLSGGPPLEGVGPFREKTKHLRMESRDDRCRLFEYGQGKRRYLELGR
Procedure, shortened: (§1)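 Fragment (200 µM) or vehicle was incubated for 3 h with triplicate HEK293T lysate samples of 495 µg, which were then treated with Biotin-Ahx-Ub-VS at 0.5 µM final for 1 h. Labelled DUBs were enriched on NeutrAvidin, digested with LysC and trypsin, and analysed by diaPASEF LC-MS/MS. Values are average log2 fragment/vehicle ratios from an unpaired t-test on global-median-normalised Spectronaut label-free quantities, using proteins with ≥2 unique peptides.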

[2] = target: USP46 (UniProt P62068)
Procedure, shortened: as §1

[3] = target: T2, USP47 (UniProt Q96K76)
T2 sequence (whole entry): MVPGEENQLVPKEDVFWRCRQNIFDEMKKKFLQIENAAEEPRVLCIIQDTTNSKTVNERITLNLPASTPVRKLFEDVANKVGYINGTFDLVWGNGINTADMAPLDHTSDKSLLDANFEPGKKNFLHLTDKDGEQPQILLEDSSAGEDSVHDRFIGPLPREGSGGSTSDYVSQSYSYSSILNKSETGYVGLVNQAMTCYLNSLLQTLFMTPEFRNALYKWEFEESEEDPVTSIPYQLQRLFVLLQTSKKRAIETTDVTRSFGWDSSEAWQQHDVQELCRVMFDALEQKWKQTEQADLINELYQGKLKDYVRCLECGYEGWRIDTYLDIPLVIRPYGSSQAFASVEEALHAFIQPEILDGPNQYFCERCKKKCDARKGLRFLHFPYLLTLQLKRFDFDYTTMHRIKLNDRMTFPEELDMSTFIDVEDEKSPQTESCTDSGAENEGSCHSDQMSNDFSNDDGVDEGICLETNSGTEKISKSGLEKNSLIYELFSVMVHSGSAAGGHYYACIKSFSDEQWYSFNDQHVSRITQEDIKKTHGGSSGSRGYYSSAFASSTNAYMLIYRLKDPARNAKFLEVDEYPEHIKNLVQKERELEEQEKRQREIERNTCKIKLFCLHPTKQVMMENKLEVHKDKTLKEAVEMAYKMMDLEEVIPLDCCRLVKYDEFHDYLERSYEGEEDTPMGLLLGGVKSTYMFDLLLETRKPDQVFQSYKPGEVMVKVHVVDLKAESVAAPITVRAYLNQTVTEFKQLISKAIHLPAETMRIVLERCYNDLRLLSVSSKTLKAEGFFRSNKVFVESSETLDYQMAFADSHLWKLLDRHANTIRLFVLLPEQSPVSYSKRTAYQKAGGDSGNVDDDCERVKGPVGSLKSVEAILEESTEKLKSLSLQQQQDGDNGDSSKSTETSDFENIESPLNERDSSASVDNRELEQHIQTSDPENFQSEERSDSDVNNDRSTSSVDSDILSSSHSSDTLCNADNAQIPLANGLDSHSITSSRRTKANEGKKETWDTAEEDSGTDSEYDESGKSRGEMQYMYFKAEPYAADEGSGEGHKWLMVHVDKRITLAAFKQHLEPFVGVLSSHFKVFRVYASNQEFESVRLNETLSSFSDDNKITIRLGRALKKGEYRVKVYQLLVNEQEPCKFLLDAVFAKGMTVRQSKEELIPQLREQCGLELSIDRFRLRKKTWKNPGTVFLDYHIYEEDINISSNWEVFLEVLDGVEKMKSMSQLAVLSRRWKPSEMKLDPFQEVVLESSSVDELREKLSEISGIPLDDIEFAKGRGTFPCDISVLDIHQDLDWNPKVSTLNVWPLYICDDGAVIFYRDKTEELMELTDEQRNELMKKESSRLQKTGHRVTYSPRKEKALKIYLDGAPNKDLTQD
Procedure, shortened: as §1

[4] = target: T3, USP48 (UniProt Q86UV5)
T3 sequence (whole entry): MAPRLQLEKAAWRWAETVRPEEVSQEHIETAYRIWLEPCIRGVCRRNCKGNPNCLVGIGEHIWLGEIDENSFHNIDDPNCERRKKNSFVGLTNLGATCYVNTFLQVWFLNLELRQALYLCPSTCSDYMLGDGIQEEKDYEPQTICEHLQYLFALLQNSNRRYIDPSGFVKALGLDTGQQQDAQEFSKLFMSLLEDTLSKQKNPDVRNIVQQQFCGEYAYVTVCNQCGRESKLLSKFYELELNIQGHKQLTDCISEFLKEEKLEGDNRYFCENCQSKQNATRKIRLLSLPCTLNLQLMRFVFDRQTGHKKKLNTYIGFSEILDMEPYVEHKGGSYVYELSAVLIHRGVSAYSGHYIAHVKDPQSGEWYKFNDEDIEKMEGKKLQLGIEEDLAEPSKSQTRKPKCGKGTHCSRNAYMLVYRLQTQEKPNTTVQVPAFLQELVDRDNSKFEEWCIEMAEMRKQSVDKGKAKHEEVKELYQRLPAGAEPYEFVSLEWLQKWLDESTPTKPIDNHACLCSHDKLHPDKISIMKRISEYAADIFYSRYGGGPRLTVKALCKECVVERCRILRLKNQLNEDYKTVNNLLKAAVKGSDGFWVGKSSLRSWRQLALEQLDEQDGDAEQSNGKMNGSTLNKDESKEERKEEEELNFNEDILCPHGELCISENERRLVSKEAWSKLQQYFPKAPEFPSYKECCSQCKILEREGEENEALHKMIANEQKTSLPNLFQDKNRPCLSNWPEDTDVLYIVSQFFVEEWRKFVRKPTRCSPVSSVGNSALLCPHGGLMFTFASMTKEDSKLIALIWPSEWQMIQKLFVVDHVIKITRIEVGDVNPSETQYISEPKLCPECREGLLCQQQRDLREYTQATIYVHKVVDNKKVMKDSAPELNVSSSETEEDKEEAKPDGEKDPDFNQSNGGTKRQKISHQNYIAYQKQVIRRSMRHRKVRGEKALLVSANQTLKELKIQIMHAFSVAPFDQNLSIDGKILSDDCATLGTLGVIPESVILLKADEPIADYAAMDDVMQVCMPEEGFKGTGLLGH
Procedure, shortened: as §1

[5] = target: T4, USP5 (UniProt P45974)
T4 sequence (whole entry): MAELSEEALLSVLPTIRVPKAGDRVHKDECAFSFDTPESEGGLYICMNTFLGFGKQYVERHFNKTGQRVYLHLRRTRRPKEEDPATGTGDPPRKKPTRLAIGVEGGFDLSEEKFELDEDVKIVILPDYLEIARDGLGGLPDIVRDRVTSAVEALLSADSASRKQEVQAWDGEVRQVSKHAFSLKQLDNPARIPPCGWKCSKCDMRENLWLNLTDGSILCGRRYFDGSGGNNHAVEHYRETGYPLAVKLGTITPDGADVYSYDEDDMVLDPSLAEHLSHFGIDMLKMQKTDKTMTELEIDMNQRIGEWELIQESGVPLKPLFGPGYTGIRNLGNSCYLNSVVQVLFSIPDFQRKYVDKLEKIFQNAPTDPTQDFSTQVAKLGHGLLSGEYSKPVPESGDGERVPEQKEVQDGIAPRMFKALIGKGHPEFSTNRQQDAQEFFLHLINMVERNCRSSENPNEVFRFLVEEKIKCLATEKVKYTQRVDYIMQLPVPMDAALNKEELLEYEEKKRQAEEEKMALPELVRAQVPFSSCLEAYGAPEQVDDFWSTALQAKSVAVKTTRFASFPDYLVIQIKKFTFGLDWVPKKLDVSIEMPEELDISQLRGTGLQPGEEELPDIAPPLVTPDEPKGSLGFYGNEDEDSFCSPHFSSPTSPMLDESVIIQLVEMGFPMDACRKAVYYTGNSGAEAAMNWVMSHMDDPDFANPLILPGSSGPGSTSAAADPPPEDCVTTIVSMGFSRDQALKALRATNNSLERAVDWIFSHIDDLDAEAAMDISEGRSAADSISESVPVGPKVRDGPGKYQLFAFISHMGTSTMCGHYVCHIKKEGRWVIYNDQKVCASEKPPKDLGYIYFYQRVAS
Procedure, shortened: as §1

[6] = target: USP54 (UniProt Q70EL1)
Procedure, shortened: as §1

[7] = target: USP7 (UniProt Q93009)
Procedure, shortened: as §1

[8] = target: T5, USP8 (UniProt P40818)
T5 sequence (whole entry): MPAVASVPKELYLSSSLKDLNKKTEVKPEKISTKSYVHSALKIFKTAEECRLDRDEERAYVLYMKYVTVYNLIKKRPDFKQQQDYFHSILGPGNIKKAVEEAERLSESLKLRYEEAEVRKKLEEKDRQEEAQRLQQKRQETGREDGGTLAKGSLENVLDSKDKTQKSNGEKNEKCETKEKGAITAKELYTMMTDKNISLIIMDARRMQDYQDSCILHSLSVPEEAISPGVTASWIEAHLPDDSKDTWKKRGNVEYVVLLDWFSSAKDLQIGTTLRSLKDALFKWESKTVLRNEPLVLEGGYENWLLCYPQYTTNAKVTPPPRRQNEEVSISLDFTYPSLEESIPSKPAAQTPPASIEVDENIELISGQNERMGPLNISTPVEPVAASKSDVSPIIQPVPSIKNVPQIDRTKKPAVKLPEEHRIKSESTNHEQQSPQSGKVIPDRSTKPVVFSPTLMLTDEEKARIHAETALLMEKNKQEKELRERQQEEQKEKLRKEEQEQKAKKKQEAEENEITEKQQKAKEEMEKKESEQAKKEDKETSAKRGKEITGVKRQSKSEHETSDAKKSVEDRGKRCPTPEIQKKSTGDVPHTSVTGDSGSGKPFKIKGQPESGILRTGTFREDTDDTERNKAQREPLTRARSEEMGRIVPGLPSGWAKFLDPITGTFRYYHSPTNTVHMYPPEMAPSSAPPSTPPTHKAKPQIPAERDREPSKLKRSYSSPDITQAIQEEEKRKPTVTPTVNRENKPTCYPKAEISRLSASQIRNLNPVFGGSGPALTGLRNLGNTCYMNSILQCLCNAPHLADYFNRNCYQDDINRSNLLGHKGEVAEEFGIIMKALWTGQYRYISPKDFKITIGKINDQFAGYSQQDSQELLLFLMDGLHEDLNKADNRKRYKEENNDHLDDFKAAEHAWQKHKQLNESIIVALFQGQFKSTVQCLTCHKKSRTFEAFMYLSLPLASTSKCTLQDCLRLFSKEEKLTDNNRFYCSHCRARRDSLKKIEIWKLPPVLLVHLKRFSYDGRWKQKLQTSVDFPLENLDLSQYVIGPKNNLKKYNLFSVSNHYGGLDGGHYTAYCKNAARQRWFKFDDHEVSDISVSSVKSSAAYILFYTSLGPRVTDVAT
Procedure, shortened: as §1

[9] = target: USP9X (UniProt Q93008)
Procedure, shortened: as §1

[10] = target: UniProt O00487
Procedure, shortened: as §1

Measured: log2 ratio of Biotin-Ahx-Ub-VS probe labelling

Sequence of USP54 (Q70EL1 whole entry): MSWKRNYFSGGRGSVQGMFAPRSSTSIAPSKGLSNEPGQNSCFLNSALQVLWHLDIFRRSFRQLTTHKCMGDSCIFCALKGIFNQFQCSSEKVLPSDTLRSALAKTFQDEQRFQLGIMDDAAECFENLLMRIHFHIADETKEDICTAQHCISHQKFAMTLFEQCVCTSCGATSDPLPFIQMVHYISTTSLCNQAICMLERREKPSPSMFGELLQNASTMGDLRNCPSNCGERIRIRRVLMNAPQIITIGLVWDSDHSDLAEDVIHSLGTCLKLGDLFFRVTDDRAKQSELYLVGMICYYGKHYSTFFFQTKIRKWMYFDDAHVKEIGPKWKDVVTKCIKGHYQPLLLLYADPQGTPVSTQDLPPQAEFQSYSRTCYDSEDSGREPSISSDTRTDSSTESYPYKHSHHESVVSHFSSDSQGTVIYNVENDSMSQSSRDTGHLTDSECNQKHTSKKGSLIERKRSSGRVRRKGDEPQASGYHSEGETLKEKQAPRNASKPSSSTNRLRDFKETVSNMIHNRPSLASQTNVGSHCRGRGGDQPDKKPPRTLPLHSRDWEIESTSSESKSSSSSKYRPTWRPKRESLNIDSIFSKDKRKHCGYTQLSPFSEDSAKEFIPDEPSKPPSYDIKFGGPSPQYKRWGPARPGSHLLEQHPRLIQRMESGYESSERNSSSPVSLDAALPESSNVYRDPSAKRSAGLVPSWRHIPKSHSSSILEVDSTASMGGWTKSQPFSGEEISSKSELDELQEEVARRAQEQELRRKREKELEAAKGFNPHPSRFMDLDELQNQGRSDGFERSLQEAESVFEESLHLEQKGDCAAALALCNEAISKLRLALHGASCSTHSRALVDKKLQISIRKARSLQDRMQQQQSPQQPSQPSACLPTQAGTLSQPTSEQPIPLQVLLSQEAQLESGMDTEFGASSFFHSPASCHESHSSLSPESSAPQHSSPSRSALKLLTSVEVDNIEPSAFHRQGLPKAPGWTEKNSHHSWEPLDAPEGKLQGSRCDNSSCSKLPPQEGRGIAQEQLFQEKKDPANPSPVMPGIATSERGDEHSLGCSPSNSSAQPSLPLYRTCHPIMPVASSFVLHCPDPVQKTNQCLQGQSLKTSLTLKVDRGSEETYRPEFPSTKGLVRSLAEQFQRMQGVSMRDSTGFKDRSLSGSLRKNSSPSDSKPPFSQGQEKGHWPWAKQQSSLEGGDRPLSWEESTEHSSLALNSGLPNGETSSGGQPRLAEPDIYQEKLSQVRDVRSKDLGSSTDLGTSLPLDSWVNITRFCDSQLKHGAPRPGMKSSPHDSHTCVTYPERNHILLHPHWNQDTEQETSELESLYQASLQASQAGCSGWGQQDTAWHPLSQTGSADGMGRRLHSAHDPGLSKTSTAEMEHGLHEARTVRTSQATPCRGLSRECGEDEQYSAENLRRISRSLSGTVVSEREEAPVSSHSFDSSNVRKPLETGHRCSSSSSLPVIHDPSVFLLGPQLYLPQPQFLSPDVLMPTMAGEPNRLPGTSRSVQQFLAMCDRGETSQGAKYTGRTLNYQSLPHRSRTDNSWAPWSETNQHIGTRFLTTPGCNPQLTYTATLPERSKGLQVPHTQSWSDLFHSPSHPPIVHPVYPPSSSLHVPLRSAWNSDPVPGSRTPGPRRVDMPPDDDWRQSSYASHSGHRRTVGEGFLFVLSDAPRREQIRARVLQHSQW
Sequence of USP9X (Q93008 whole entry): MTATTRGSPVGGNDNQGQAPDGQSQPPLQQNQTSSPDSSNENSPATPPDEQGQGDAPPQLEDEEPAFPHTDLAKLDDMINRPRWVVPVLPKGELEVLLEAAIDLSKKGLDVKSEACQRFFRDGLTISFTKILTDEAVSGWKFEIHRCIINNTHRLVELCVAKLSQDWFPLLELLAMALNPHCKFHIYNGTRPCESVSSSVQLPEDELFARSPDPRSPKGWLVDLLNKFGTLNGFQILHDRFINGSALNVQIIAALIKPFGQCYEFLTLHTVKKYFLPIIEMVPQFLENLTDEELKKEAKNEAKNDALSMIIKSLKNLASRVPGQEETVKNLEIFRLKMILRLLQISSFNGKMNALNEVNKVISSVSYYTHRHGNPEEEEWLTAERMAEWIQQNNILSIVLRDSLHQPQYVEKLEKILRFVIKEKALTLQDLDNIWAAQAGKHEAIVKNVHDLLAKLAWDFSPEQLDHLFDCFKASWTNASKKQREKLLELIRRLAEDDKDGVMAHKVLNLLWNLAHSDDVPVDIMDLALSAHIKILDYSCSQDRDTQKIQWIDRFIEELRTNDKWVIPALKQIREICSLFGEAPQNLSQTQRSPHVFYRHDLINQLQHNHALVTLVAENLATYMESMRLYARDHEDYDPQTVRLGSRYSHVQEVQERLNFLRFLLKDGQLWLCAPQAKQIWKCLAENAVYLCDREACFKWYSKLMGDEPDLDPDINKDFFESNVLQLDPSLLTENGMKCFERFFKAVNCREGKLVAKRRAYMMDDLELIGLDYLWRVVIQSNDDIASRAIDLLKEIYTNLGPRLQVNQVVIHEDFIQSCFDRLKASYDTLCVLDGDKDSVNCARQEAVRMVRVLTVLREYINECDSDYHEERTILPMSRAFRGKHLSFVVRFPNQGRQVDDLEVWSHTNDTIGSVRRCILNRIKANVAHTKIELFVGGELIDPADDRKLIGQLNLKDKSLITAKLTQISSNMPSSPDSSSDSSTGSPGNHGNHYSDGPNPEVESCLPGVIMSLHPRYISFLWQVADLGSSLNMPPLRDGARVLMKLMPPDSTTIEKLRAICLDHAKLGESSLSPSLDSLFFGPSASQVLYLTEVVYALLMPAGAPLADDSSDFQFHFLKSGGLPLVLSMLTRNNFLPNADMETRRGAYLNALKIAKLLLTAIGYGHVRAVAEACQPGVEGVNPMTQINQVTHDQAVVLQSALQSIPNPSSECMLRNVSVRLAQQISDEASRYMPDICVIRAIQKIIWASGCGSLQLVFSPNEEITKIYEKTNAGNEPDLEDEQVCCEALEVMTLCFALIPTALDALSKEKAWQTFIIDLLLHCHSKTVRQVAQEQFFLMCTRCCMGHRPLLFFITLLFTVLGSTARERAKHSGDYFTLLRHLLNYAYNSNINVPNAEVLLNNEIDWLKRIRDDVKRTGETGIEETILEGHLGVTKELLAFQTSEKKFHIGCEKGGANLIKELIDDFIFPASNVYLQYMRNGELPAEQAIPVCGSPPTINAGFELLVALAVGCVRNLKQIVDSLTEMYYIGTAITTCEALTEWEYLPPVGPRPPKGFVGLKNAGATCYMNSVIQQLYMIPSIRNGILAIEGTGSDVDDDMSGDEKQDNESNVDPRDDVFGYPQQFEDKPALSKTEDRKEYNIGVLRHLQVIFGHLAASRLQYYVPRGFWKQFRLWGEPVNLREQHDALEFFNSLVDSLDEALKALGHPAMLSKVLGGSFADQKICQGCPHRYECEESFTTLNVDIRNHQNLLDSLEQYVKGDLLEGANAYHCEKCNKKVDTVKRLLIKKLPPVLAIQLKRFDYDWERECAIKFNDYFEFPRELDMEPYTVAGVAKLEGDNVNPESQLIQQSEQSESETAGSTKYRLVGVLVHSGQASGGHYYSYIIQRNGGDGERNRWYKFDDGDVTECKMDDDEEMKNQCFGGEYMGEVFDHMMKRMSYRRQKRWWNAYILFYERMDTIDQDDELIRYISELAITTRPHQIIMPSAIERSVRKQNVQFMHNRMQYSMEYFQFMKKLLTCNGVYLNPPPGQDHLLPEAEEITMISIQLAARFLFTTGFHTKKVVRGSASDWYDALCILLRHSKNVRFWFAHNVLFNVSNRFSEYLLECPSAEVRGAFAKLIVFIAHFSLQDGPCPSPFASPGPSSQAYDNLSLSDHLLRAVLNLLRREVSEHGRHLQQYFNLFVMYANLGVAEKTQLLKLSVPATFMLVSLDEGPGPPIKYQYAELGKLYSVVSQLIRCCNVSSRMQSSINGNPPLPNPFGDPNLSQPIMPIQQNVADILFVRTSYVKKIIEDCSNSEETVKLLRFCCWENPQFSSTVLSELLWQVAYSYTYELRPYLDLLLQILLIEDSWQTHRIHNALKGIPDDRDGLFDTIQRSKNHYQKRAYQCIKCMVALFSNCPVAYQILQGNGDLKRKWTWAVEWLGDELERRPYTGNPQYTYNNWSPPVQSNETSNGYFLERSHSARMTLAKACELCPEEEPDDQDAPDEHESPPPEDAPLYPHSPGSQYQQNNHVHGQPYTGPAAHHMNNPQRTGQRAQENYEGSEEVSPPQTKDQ
Sequence of UniProt O00487 (O00487 whole entry): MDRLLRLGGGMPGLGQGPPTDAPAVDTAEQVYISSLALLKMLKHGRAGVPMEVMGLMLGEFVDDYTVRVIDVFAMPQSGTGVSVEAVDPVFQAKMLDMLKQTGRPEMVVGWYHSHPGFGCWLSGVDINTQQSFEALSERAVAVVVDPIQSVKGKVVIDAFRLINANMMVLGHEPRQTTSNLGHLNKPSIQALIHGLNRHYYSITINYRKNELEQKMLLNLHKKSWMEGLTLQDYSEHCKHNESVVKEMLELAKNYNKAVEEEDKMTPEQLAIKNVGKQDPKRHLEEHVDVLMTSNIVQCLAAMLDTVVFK
Sequence of USP46 (P62068 whole entry): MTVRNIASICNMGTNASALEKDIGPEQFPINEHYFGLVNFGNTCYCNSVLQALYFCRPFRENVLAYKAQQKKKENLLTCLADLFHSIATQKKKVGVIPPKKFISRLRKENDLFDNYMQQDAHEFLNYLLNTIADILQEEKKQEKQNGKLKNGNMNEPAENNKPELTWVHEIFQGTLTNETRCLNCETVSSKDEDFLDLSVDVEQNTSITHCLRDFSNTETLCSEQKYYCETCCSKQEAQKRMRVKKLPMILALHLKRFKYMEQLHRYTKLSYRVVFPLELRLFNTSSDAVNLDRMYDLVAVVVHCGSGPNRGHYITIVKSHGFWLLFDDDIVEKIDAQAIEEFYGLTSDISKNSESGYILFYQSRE

O=C(CCl)NCc1noc(C2CC2)n1
inactive: [1] -0.112 | [2] -0.0864 | [3] -0.0714 | [4] -0.135 | [5] -0.183 | [6] 1.02 | [7] -0.262 | [8] -0.421 | [9] -0.268 | [10] -0.16
